From PubChem BioAssay AID1159580 (chemical genetic matrix, 2015)
Among all 5,500 compounds or so, about 2,000 (36%) were called active. Roughly 18% stayed inconclusive and do not appear here. Rule as the data show it: active = normalized growth mostly below about 0.91 (no sharp cut-off); inconclusive = no clear call, values can overlap the other calls; inactive = mostly above about 0.92. The list shows a part of the results.

Assay: chemical genetic growth profiling, strain panel (AID 1159580);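 also: tested at 20 µM; growth read once vehicle control cultures reached saturation at 30 °C; 1 = growth at the plate median or of vehicle wells; lower values mean less growth of the strain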
Settings: S. cerevisiae deletion strains, growth OD

Measured: normalized growth

C[C@]12CCC(=O)C=C1CC[C@@H]1[C@@H]2C(=O)C[C@@]2(C)[C@H]1CC[C@]2(O)C(=O)CO
inactive: locus YAL040C, strain CLN3, stronger effect = lower value 0.957 | locus YCL061C, strain MRC1 (second series), stronger effect = lower value 0.993 | locus YDR150W, strain NUM1, stronger effect = lower value 1 | locus YDR363W, strain ESC2, stronger effect = lower value 0.986 | locus YER002W, strain NOP16, stronger effect = lower value 0.966 | locus YNL128W, strain TEP1, stronger effect = lower value 0.978 | locus YNL153C, strain GIM3, stronger effect = lower value 0.979 | locus YNL175C, strain NOP13, stronger effect = lower value 0.982 | locus YNL197C, strain WHI3, stronger effect = lower value 0.942 | locus YNL224C, strain SQS1, stronger effect = lower value 0.983 | locus YNL322C, strain KRE1, stronger effect = lower value 0.988 | locus YOR083W, strain WHI5 (second series), stronger effect = lower value 0.94 | locus YPL241C, strain CIN2, stronger effect = lower value 0.995
